Measurements published in PubChem BioAssay AID651658 (Broad Institute, 2012).
Among all 340,000 compounds or so, about 5,100 (1.5%) were called active.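 Rule for the calls: active = mean Tm shift, scaled 0 neutral to 100 positive control, at about 1.3% or above, every replicate too (limit read from the data); inconclusive = no clear call, values can overlap the other calls; inactive = the rest.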 The full list was thinned out, with actives kept by preference.

Molecular target: Fibroblast growth factor 22 (Homo sapiens) (UniProt Q9HCT0)
Sequence (Q9HCT0 whole entry, looked up): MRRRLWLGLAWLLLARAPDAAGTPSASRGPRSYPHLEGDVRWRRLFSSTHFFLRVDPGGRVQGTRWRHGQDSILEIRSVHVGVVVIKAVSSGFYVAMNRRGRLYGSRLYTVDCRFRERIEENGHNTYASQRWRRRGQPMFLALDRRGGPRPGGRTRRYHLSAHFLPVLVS
Test: binders of human FGF22 protein, primary screen, FGF22 synaptogenesis inhibitor project, biophysical, thermal shift, single point (AID 651658)
Conditions: recombinant FGF22 thermal shift, SYPRO orange fluorescence, at 9.99 µM, stronger effect = higher value

SMILES | activity (Tm shift, normalised)
COC(=O)[C@@H]1[C@@H](CO)[C@@H]2Cn3c(ccc(C4=CCCCC4)c3=O)[C@H]1N2CC1CC1 | 0.126% (inactive)
C[C@]12CCCCC1=CC(=O)C1C2CC[C@@]2(C)C1C[C@@H](F)[C@@H]2O (stereo not given in full) | 43.1% (active)
Cc1ccc(-c2cc(C(=O)N3CCC4(CC3)OCCO4)no2)cc1 | 43.1% (active)
Cc1cccc(-n2c(C)nc3cc(C(=O)N4CCC5(CC4)OCCO5)ccc32)c1 | 0.173% (inactive)
COc1cccc(-c2ccc3n(c2=O)C[C@@H]2[C@@H](CO)[C@H](C(=O)O)[C@H]3N2C(=O)c2cnccn2)c1 | -0.051% (inactive)
C/C=C/c1ccc(C2[C@@H]3CN(S(C)(=O)=O)C[C@H]2N3)cc1 (stereo not given in full) | 0.016% [percent of sucrose octasulfate shift, DMSO zero] (inactive)
C/C=C/c1ccc(C2[C@@H]3CN(Cc4cncnc4)C[C@H]2N3)cc1 (stereo not given in full) | -0.323% [percent of sucrose octasulfate shift, DMSO zero] (inactive)
c1ccc(C(CN2CCCCC2)c2ccccc2)cc1 | -0.37% (inactive)
COC(=O)[C@H]1[C@H](CO)[C@H]2Cn3c(ccc(-c4ccccc4F)c3=O)[C@@H]1N2C(=O)C1CCC1 | 0.081% (inactive)
CC(CC(C#N)(c1ccccc1)c1ccccc1)N1CCCCC1 (stereo not given) | 43.4% (active)
CCN(CC)C(=O)[C@@H]1C=C2c3cccc4[nH]c(Br)c(c34)C[C@H]2N(C)C1 | 0.114% (inactive)
COC(=O)[C@@H]1[C@@H](CO)[C@@H]2Cn3c(ccc(-c4ccc(F)cc4)c3=O)[C@H]1N2C(C)=O | -0.001% (inactive)
COC(=O)[C@H]1[C@H](CO)[C@H]2Cn3c(ccc(-c4cccc(F)c4)c3=O)[C@@H]1N2Cc1ccccc1 | -0.258% (inactive)
COc1cccc(-c2ccc3n(c2=O)C[C@H]2[C@H](CO)[C@@H](C(=O)O)[C@@H]3N2C(=O)c2cnccn2)c1 | -0.009% (inactive)
CC=C(C)C(=O)OC1CCN2CC=C(COC(=O)C(O)(C(C)OC)C(C)(C)O)C12 (stereo not given) | 43.1% (active)
O=C(Cc1ccccc1)N1CCCCN2[C@H](CO)[C@H](c3ccc(C#Cc4ccccc4)cc3)[C@H]2C1 | -0.682% (inactive)
O=C(c1ccccc1)C(O)(CN1CCCCC1)c1ccccc1 (stereo not given) | -0.158% (inactive)
O=C(c1ccccc1[N+](=O)[O-])N1CCC2(CC1)OCCO2 | -0.032% (inactive)
C[C@]12CCC3C(CC[C@H]4[C@H](O)[C@H](O)CC[C@]34C)C1CCC2=O (stereo not given in full) | 42.7% (inactive)
O=C(O)[C@H]1[C@H](CO)[C@H]2Cn3c(ccc(-c4ccccc4)c3=O)[C@@H]1N2S(=O)(=O)c1ccccc1F | 0.019% (inactive)
